ABHD5 PLIN5 PPI: ABHD5-PLIN5 interaction inhibitors, primary screen, cell lysate, split luciferase complementation, luminescence. Perilipin-5 (Homo sapiens) + 1-acylglycerol-3-phosphate O-acyltransferase ABHD5 (Homo …. Split G. princeps luciferase complementation, 4 h. inhibition, % at 4 µM. 360,000 compounds, 0.78% hits. AID 602281, 2012;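 active means inhibition above the mean inhibition across every tested compound plus 3 SD, cut at about 22% in these data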;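 further: 0% = DMSO only wells and the 100% control is not disclosed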
Target sequence (Q00G26 whole entry, looked up): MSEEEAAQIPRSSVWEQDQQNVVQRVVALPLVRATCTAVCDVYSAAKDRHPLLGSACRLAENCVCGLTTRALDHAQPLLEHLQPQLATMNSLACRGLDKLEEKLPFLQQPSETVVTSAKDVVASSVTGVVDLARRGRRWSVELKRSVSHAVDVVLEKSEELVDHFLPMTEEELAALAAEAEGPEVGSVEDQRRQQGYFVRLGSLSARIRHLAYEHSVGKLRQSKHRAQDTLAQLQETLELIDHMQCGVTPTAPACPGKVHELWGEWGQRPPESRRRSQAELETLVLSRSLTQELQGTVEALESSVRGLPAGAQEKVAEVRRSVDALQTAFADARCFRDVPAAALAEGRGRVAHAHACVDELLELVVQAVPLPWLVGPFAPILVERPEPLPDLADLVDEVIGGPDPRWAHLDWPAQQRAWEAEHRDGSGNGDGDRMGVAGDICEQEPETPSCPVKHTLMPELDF
Target sequence (Q8WTS1 whole entry, looked up): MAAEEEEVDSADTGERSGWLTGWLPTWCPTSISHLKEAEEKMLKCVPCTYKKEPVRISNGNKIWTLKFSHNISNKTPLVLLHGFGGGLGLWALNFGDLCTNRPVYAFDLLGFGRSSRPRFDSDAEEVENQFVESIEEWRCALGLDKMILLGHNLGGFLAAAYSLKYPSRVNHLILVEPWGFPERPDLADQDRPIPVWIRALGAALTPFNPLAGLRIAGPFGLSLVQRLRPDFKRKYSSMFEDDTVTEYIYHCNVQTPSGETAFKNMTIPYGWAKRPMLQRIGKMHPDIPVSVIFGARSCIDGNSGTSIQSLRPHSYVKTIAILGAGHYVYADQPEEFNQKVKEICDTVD
NOD2-RIPK2 inh: NOD2-RIPK2 binding disruptors in cells, primary screen, fluorescence, CHO cells, BLA complementation; Receptor-interacting serine/threonine-protein kinase 2 (Homo sapiens), O43353; CCF4 ratio; inhibition, % at 4.98 µM; 360,000 compounds, 0.38% hits; AID 624267, 2012; in the data active means inhibition above about 21%;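 further: 0% = vehicle only and 100% = reference blocker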
TLR9-MyD88 block: inhibitors of TLR9-MyD88 association in cells, primary screen, cell-based, CHO, BLA complementation, fluorescence; Toll-like receptor 9 (Homo sapiens) + Myeloid differentiation primary response protein …; CCF4 FRET ratio; inhibition, % at 4.98 µM; 340,000 compounds, 0.21% hits; AID 504734, 2011;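 active means inhibition above the mean over all tested compounds plus 3 SD, cut at about 21% in these data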;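 further: 0% = DMSO only wells and 100% = clavulanate BLA inhibitor control wells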
TLR4 MyD88 comp: inhibitors of TLR4-MyD88 association in cells, primary screen, cell-based, HeLa CL3-4, BLA complementation, FRET ratio | Toll-like receptor 4 (Homo sapiens) + Myeloid differentiation primary response protein … | inhibition, % at 8.4 µM | 200,000 compounds, 0.18% hits | HeLa CL3-4 TLR4/MyD88 BLA complementation; in the data active means inhibition above about 25%;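 further: 0% = vehicle and 100% = reference inhibitor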
ABHD5-PLIN5 conf: ABHD5-PLIN5 interaction inhibitors, confirmation, biochemical, luminescence. shares compounds with ABHD5 PLIN5 PPI. inhibition, % at 4 µM. 2,200 compounds, 67% hits. AID 651612, 2012; in the data active means inhibition above about 23%;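 further: 0% = DMSO vehicle wells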
HNF4 split-luc: HNF4 dimerization inhibitors, counter-screen for ABHD5-PLIN5 interaction inhibitor project, biochemical, split-luciferase complementation, luminescence. shares compounds with ABHD5 PLIN5 PPI. inhibition, % at 4 µM. 2,200 compounds, 77% hits. AID 651674, 2012;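 active means mean inhibition across replicate wells exceeding the computed hit threshold, cut at about 13% in these data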;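 further: light from luciferase halves that rejoin when HNF4 fusion proteins dimerize; 0% = DMSO only wells and the 100% control is not given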
* hit, by the source's call; · = no result shown. Rows were chosen to be rich in hits. Some 1.2% of all compounds tested hit in one or more screens of this group.

SMILES	ABHD5 PLIN5 PPI	NOD2-RIPK2 inh	TLR9-MyD88 block	TLR4 MyD88 comp	ABHD5-PLIN5 conf	HNF4 split-luc
CN1C2CCC1/C(=C\c1ccccc1F)C(=O)/C2=C/c1ccccc1F	24.8*	2.8	-0.2	-6.3	26.3*	27.5*
O=C(COc1ccccc1F)NNC(=O)c1ccc(F)c(S(=O)(=O)N2CCOCC2)c1	-0.1	-3.3	4.8	·	·	·
O=C(O)c1ccc(C=C(c2nc3ccccc3s2)c2nc3ccccc3s2)cc1	-8.0	6.5	0.5	3.0	·	·
CN(Cc1ccc(Cl)cc1Cl)C(=O)c1cccc(S(=O)(=O)NCc2ccccc2)c1	3.1	-1.5	-10.0	·	·	·
O=C1Cc2ccccc2Sc2ccccc21	39.0*	2.7	-0.5	-13.1	-1.4	12.4*
O=C(C=Cc1ccco1)c1cc(Cl)ccc1O	26.9*	-2.0	0.8	·	53.0*	33.9*
CC(=O)Nc1cccc(CP(=O)(c2ccccc2)c2ccccc2)c1	5.1	3.7	-4.1	·	·	·
O=C(CCN1C(=O)/C(=C\c2ccc(F)cc2)SC1=S)Nc1ccccc1	-3.2	-7.1	-7.0	·	·	·
C=C1C(=O)[C@]23C[C@H]1CC[C@H]2[C@]1(C)[C@@H](O)CC[C@@](C)(C(=O)O)[C@H]1C[C@@H]3O	30.7*	-4.1	·	·	32.6*	88.7*
CN(C(=O)C=Cc1ccccc1)c1ccccc1	-2.1	-9.8	-5.5	·	·	·
Cc1[nH]c(C)c(C(=O)/C=C/c2ccc([N+](=O)[O-])cc2)c1C	25.4*	3.9	-1.0	·	39.4*	44.2*
O=C(/C=C/c1cccc(O)c1)c1cccnc1	46.5*	5.8	-1.8	3.7	70.1*	64.0*
COc1ccc(CCNC(=O)c2cccc(S(=O)(=O)N3CCOCC3)c2)cc1OC	27.1*	-6.1	-0.2	·	4.3	10.4
Cc1ccc(N/C(=C\C(=O)c2ccccc2)C(=O)O)cc1	92.8*	0.0	1.9	-9.4	-0.1	5.7
CC(=O)NS(=O)(=O)c1ccc(NC(=O)/C=C/c2ccc(C)o2)cc1	27.6*	-0.7	4.3	-0.7	49.5*	62.5*
COc1ccc(CCNC(=O)c2cc(S(=O)(=O)N3CCOCC3)cn2C)cc1OC	10.7	1.4	5.7	·	·	·
O=C(C=Cc1ccccn1)c1ccccc1	79.0*	10.3	-6.0	·	92.8*	103.0*
C=C1C(=O)O[C@H]2[C@H]1[C@H](OC(=O)/C(C)=C\C)C[C@]1(CO1)[C@@H]1[C@H](OC(C)=O)C=C(C)[C@]21O	24.8*	5.9	-4.2	·	46.1*	39.7*
CC1=C(C(=O)Nc2ccccc2)C(c2ccc(Cl)cc2)n2c(s/c(=C/c3cccc(OCC(=O)O)c3)c2=O)=N1 (stereo not drawn)	27.3*	5.4	-13.0	-5.5	48.7*	29.0*
Cc1cc(C)c2c(=O)n(CC(=O)NC3CCCC3)sc2n1	27.1*	-7.7	3.1	·	32.9*	106.8*
CCOC(=O)C(=Cc1ccc(-n2cncn2)cc1)C(=O)OCC	43.1*	6.7	-9.9	17.2	81.4*	94.0*
C=CCn1c(COc2ccccc2OC)nc2ccccc21	6.3	-2.8	0.9	·	·	·
COC(=O)N1CCc2c(sc(NC(=O)C3COc4ccccc4O3)c2C(N)=O)C1 (stereo not drawn)	39.9*	7.8	-1.1	·	1.1	7.5
CN1C(=O)/C(=C\C(=O)c2cccs2)c2ccccc21	65.2*	14.7	1.5	15.6	67.0*	86.8*
O=C(C=Cc1ccccn1)c1ccccc1O	66.7*	7.0	2.1	·	98.6*	88.8*
SMILES	ABHD5 PLIN5 PPI	NOD2-RIPK2 inh	TLR9-MyD88 block	TLR4 MyD88 comp	ABHD5-PLIN5 conf	HNF4 split-luc
Cc1cccc2cc(/C=N/Nc3ccc(C(=O)O)cc3)c(Cl)nc12	2.3	3.6	3.3	·	·	·
CC(Oc1ccccc1F)C(=O)NNC(=O)c1ccc(F)c(S(=O)(=O)N2CCOCC2)c1 (stereo not drawn)	63.3*	3.7	-9.4	·	1.7	2.0
CCCCCCCCCc1nc2sc3c(c2c(=O)n1NC(=O)c1ccccc1[N+](=O)[O-])CC(C)(C)OC3	-7.0	-5.7	-7.1	-10.2	·	·
O=C(NC1CCCC1)C(C1CC1)n1c(-c2cc3ccccc3[nH]2)nc2ccccc21 (stereo not drawn)	-1.8	0.8	·	·	·	·
O=c1c2cc(N3CCOCC3)ccc2[nH]c(=S)n1Cc1ccco1	25.3*	1.9	2.3	·	43.3*	77.3*
C#CCOCCOCCOCCNc1nc(N2CCN(C(=O)CCCCCCCCCCNC(=O)[C@H](CCC(=O)O)n3cc(CCCCCN)nn3)CC2)nc(N2CCN(C(=O)CCCCCCCCCCNC(=O)[C@@H]([C@H](C)O)n3cc(C)nn3)CC2)n1	27.1*	12.4	1.6	·	7.1	0.7
Cc1c(NC(=O)C(C)OC(=O)c2ccc(Cl)nc2)c(=O)n(-c2ccccc2)n1C (stereo not drawn)	1.6	6.9	-4.4	-11.9	·	·
O=C(NCCc1nc(-c2ccccc2)cs1)c1ccc(Br)cc1	-1.0	-5.5	1.3	-0.3	·	·
CN(C)S(=O)(=O)N1C(=O)c2ccccc2C1=O	2.6	-6.1	-8.4	·	·	·
C(=N\Nc1nc(-c2ccccc2)cs1)/c1ccncc1	0.2	-3.1	1.6	17.1	·	·
Cn1ccc(NC(=O)c2ccc([N+](=O)[O-])cc2)n1	-4.5	-2.6	0.8	·	·	·
Cc1c(C(=O)NCc2ccc3c(c2)OCCO3)sc(=O)n1Cc1ccc(C(=O)N(C)C)cc1	2.0	1.1	·	·	·	·
O=C1NC(=Nc2ccccc2)S/C1=C\C=C\c1ccco1	25.1*	-11.3	3.7	9.0	35.8*	54.8*
COCCNc1nc2cc(-c3ccccc3)sc2c(=O)n1C	4.0	-14.3	·	·	·	·
C#CCOCCOCCOCCNc1nc(N2CCN(C(=O)CCCCCCCCCCNC(=O)[C@H](CCCCN)n3cc(CCO)nn3)CC2)nc(N2CCN(C(=O)CCCCCCCCCCNC(=O)[C@@H]([C@H](C)O)n3cc(C)nn3)CC2)n1	45.0*	11.0	-13.0	·	28.8*	13.4*
O=C(NCc1ccon1)C1CCC(=O)N(CCc2cccc(F)c2)C1 (stereo not drawn)	3.3	-14.5	-1.7	·	·	·
CN(C)c1ccc(/C=C/C(=O)c2cccnc2)cc1	14.1	18.7	5.0	·	·	·
O=C(COC(=O)C1CC1)NCCc1ccc(Cl)cc1	-3.6	-6.0	-3.1	·	·	·
O=C(O)Cc1sc(N/N=C\c2ccncc2)nc1-c1ccccc1	23.8*	-7.8	-13.0	·	14.6	45.3*
O=C(CN1CCN(C(c2ccccc2)c2ccccc2)CC1)N1CCN(c2ccccc2)CC1	4.0	18.5	·	·	·	·
O=C(NC1CCCCC1)C(c1cccc2ccccc12)n1c(=O)c(-c2ccco2)nc2ccccc21 (stereo not drawn)	86.8*	14.0	·	·	85.5*	9.2
